# Screening results from PubChem BioAssay.
# RXFP1 antagonist = blocks the human relaxin receptor RXFP1; Q9HBX9; HEK293-RXFP1, relaxin-stimulated cAMP HTRF, 30 min; hits give low values; activity change, negative = inhibition, % at 57.5 µM; 350,000 compounds, 0.59% hits; AID 1259400;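 active means activity change of -60% or lower, but not beyond a set lower limit; inconclusive means change between -60% and -40%, or beyond the set limit; inactive means change above -40%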; further: on the % scale 0 is the no-effect control and ±100 the full control effect
# Target sequence (Q9HBX9 whole entry, looked up): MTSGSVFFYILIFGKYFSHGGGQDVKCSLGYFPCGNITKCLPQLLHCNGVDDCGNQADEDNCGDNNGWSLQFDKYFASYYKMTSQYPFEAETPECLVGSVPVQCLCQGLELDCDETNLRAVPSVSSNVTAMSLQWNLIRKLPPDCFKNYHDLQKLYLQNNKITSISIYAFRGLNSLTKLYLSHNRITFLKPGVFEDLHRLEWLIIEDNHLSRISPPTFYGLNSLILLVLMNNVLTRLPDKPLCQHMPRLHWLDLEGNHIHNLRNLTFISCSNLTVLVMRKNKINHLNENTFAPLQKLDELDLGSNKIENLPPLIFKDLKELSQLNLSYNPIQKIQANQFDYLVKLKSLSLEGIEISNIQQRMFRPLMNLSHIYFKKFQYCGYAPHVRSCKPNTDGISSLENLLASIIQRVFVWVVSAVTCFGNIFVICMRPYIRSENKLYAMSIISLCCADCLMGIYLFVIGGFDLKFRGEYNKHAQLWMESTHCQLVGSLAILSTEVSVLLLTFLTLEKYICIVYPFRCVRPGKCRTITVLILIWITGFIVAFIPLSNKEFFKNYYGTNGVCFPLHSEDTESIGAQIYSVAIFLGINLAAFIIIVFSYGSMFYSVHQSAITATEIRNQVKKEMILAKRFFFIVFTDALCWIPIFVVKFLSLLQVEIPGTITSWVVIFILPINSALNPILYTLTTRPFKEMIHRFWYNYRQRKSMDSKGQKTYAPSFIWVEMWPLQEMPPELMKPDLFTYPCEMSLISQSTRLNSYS
# RXFP1 agonist = agonists of human relaxin receptor RXFP1; Q9HBX9; HEK293T-RXFP1 cAMP TR-FRET, 30 min; response scale: percent of porcine relaxin response, buffer zero; Potency, µM (top dose mostly 57.5 µM), inactives show at the top dose activation, usual class: activators; 370,000 compounds, 0.3% hits; AID 2676; active means well fitted activation curve with a large enough effect; inconclusive means small, poorly fitted or top-dose-only effect; further: potency means the concentration at half of the fitted maximal effect; on the % scale 0 is the no-effect control and ±100 the full control effect; nearly all actives have a fitted effect of over 60% in size
#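 Agonist response is measured as cAMP accumulation in an RXFP1-transfected HEK293T line under PDE4 inhibition. Values are scaled between buffer-only and 29 nM porcine relaxin, and EC50s come from standard Hill equation fits.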
# gsp antagonist = gsp mutant antagonism. gsp-mutant cells, cAMP HTRF, 30 min. Potency, µM (top dose mostly 76.9 µM), without a hit: top-dose activity change, negative = inhibition, hits mostly inhibitors. 340,000 compounds, 0.4% hits. AID 624288; calls by dose curve; cell line not stated here;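 further: intracellular cAMP measured with PDE inhibitor Ro 20-1724 present during compound exposure; potency means the concentration at half of the fitted maximal effect; on the % scale 0 is the no-effect control and ±100 the full control effect; nearly all actives have a fitted effect of over 65% in size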
#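 Cells in G418 medium, seeded 16-24 h, 37C; buffer exchange to DPBS + 1 mM CaCl2, 0.5 mM MgCl2, 0.05% BSA; cpds in DMSO + […] (300 uM stock), 30 min 37C; HTRF cAMP detection.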
# Giardia killer = kills Giardia lamblia. Giardia lamblia trophozoite viability. activity change, % at 7.66 µM, hits read low. 340,000 compounds, 0.15% hits. AID 540267; in the data active means activity change below about -80%; inconclusive means between about -30% and that limit;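 further: parasites exposed to compound for two days anaerobically before the ATP read; on the % scale 0 is the no-effect control and ±100 the full control effect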
#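 Killing of trophozoites was scored by loss of ATP luminescence after a 48 hrs anaerobic exposure to compounds at 37 deg C, using 100 cells per well.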
# Coupling enz = inhibits coupling enzyme system, counter-screen for aldolase hits; activity change, negative = inhibition, % at 58.2 µM, hits read low; coupling enzyme system counterscreen, AmpLite Red fluorescence; AID 2472; 290,000 compounds, 0.67% hits; in the data active means activity change below about -30%; further: on the % scale 0 is the no-effect control and ±100 the full control effect
#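 Activity here indicates interference with the coupling reaction, not aldolase inhibition. Compounds at 57.5 uM final met coupling enzymes for 10 min at RT; substrate and AmpLite Red detection followed, with a 525/598 nm fluorescence read after 20 min.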
# gsp ag = agonists of gsp mutant (McCune-Albright syndrome); gsp mutant cells, cAMP HTRF, 30 min; Potency, µM (highest dose often 76.9 µM), for inactives: at the highest dose activation (cAMP increase), usual class: activators; 340,000 compounds, 0.13% hits; AID 624287; active means well fitted activation curve with a large enough effect; inconclusive means small, poorly fitted or top-dose-only effect, or another doubt; inactive means no such curve, though single readings can be large or run the other way; cell line not stated here;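 further: phosphodiesterase inhibitor Ro 20-1724 added with compounds to block cAMP breakdown; potency means the concentration at half of the fitted maximal effect; nearly all actives have a fitted effect of over 60% in size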
#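 Cells stably selected in G418 were plated at 2000/well, grown 16-24 hr, then given compounds in DMSO with the PDE inhibitor […] (300 uM solution added) for 30 min at 37C; cAMP was read by HTRF.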
# * hit, by the source's call; ? = inconclusive; / = no result shown; [ ] = dose if it differs, or a comment. The list is not random: actives were taken first. Their share in the collection is about 1.6%.
SMILES,RXFP1 antagonist,RXFP1 agonist,gsp antagonist,Giardia killer,Coupling enz,gsp ag
N#CC(C#N)=NNc1ccc(S(=O)(=O)N2CCCCC2)cc1,-36,-1%,25µM*,0,18,6%
CCCc1cc(C(=O)Nc2ccc(C(=O)c3ccc(F)cc3)cc2)n(C)n1,-14,1%,35µM*,2,1,21%
CCn1c(CN2CCCCC2)nc2cc(S(=O)(=O)N3CCCCC3)ccc21,9,-1%,11µM*,26,/,-3%
O=C(Nc1nc(=O)c2ccccc2s1)c1ccc(F)cc1,-21,1%,6%,1,-7,-6%
FC(F)(F)c1ccccc1NC(=S)Nc1cccc2cnccc12,5,1%,-5%,-7,-25,14%[15.4 µM]
Cc1cccc(CC(Cc2nc3ccccc3[nH]2)c2nc3ccccc3[nH]2)c1 (stereo not given),-15,-2%,?,2,-3,0%
COc1ccccc1C1CCCN1Cc1nc(-c2ccc(C)s2)oc1C (stereo not given),-65*,0%,-5%,18,-1,4%[15.4 µM]
COCCN=c1scc(-c2cccs2)n1/N=C/c1ccc(O)c(O)c1O,?,-1%,-19%,46,-33*,16%
CCN(CC)C(=O)CSc1nc2cc3c(cc2c(=O)n1Cc1ccc2c(c1)OCO2)OCO3,-6,1%,-6%,12,0,11%
COc1cc(C)nc(N(C)S(=O)(=O)c2ccccc2Cl)n1,-1,2%,32µM*,-14,4,-1%
CC(=O)N1CCc2c(sc(NC(=O)C3CCN(S(=O)(=O)c4cccs4)CC3)c2C(N)=O)C1,-60*,1%,-17%,12,/,-5%[15.4 µM]
O=C(COC(=O)c1n[nH]c2ccccc12)Nc1ccccc1F,-6,/,-4%,-20,/,22%[15.4 µM]
O=C1OC(c2ccc3ccccc3c2O)(c2ccc3ccccc3c2O)c2ccccc21,?,/,-7%,11,/,-40%
COc1ccc(CCNC(=O)COc2ccc(N(C)S(=O)(=O)c3ccc(C)cc3)cc2)cc1OC,-12,0%,?,4,1,?
Cc1cc(O)c(C=Nc2ccc(Cl)cn2)c(=O)o1,3,4%,0%,17,2,23%
O=C1OC2(CCCCC2)OC(=O)C1=CNc1ccc2c(c1)OCO2,-7,0%,1%,3,-10,-27%
CN(C)c1nc(NS(=O)(=O)c2ccc(Cl)cc2)nc(N(C)C)n1,-1,3%,5%,5,-32*,13%
O=C(N/N=C\c1ccccc1O)c1ccccc1O,/,/,/,/,-4,/
O=c1[nH]c2ccccc2c(O)c1O,/,3%,-2%,9,-73*,/
COc1ccc2[nH]c(=O)c(CN(C(C)=O)c3cc(C)ccc3C)cc2c1,0,/,/,/,/,-73%
CCCOc1ccccc1Cn1c(=O)sc2ccccc21,-62*,0%,/,/,/,/
COc1ccc(C)cc1S(=O)(=O)NCC(c1cccs1)S(=O)(=O)c1ccc(C)cc1 (stereo not given),-21,1%,/,/,/,/
CCOC(=O)c1c(-c2ccc(-c3ccccc3)cc2)csc1NC(=O)CNCCN(C)C,-103*,0%,18%,13,0,-6%[15.4 µM]
O=C1S/C(=C\c2ccc(N3CCOCC3)o2)C(=O)N1Cc1ccc(F)cc1,-16,5%,0%,20,-36*,7%
CCCCNC(=O)c1ccc(Cn2c(=S)[nH]c3c([nH]c4ccc(OC)cc43)c2=O)cc1,-85*,3%,-2%,0,3,0%
SMILES,RXFP1 antagonist,RXFP1 agonist,gsp antagonist,Giardia killer,Coupling enz,gsp ag
Nc1ccc(O)cc1C(=O)OCC(=O)C12CC3CC(CC(C3)C1)C2,-39,1%,-11%,-12,-47*,-1%
O=C(NNc1nc2c(F)cc(F)cc2s1)C1=COCCO1,-7,3%,-3%,5,1,0%
COc1cc(/C=C/C(=O)O[C@H]2CC[C@]34C[C@]35CC[C@]3(C)[C@@H]([C@H](C)CCC=C(C)C)CC[C@@]3(C)C5CCC4C2(C)C)ccc1O (stereo not given in full),10,/,/,/,/,/
COc1ccc(-c2noc(CNC(=O)c3ccoc3C)n2)cc1,17,5%,7%,?,2,2%
Cc1ccc(O)c(N=CC2=C(O)c3ccccc3C2=O)c1,18,28µM*,8%,-7,-9,?
Cn1c(=O)c([N+](=O)[O-])c(NCCc2ccccc2)c2ccccc21,-12,2%,-16%,2,3,-14%[15.4 µM]
O=C1C(=O)c2ccccc2C(O)=C1CC=C(Cl)Cl,8,/,?,4,/,4%
Cc1ccc(S(=O)(=O)/N=C/c2c(O)ccc3ccccc23)cc1,-1,3%,-2%,3,-32*,21%
CCCCNC(=O)CSc1nc2cc3c(cc2c(=O)n1CCC(=O)NCCc1ccc(OC)c(OC)c1)OCO3,-12,3%,-4%,-29,4,-26%[15.4 µM]
CCOC(=O)C1=C(C)NC(C)=C(C(=O)OC)[C@@H]1c1cccc([N+](=O)[O-])c1,/,/,/,/,0,/
CN1/C(=C\C(=O)COc2ccc3c(c2)OCO3)C(C)(C)c2ccccc21,-19,0%,40µM*,6,-8,-4%
CCc1ccc(O)c(N=Cc2ccccc2O)c1,17,0%,-4%,5,0,-9%
O=c1nc2s/c(=C\c3ccc(-c4ccccc4[N+](=O)[O-])o3)c(=O)n2nc1-c1ccccc1,-8,0%,9%,-5,-50*,4%
COc1cc(CCC(=O)Nc2ccc(Br)c(C(F)(F)F)c2)cc(OC)c1OC,-28,0%,28µM*,-3,-1,0%[15.4 µM]
O=C(Nc1nc2ccc(F)cc2s1)c1ccc([N+](=O)[O-])o1,4,/,/,/,/,-71%
COC(=O)[C@@H](NC(=O)NCCC1=CCCCC1)C(C)C,-6,3%,15%,-9,1,24%[15.4 µM]
CCC(Oc1ccc(F)cc1)C(=O)Nc1nc(-c2ccc(F)cc2)ns1 (stereo not given),-87*,1%,/,/,/,/
CN(C)S(=O)(=O)N1CCC(Oc2cccc(C(=O)NC3CCCCC3)c2)CC1,12,2%,?,-20,/,8%
N#Cc1c(NC(=O)c2ccc([N+](=O)[O-])o2)sc2c1CCC2,6,-5%,-31%,-94*,-7,-4%[15.4 µM]
Cc1ccc(NC2=C/C(=N/S(=O)(=O)c3cccs3)c3ccccc3C2=O)cc1C,-6,-1%,-15%,-9,-26,-51%
O=C1C=CC(=O)c2c(O)c(N3CCN(CCO)CC3)c(Cl)c(O)c21,?,/,?,-13,/,28%
CCC1(CC)Cc2ccccc2-c2nc(NN)[nH]c(=O)c21,-5,1%,-19%,-6,-3,6%[15.4 µM]
CC[n+]1c(/C=C/N(C)c2ccccc2)n(-c2ccccc2)c2ccc(-c3nc4ccccc4s3)cc21,-60*,4%,?,-4,5,2%[15.4 µM]
COC1=C(Nc2ccc(C)cc2)C(=O)c2ccccc2C1=O,/,-2%,-6%,-8,-32*,-19%
Cc1cccc(N=Nc2c(C)c(C#N)c(O)[nH]c2=O)c1,-10,6%,-9%,-97*,3,10%[15.4 µM]
CN(c1cccc(NC(=O)c2ccc(N(C)S(=O)(=O)c3ccccc3)cc2)c1)S(C)(=O)=O,-6,4%,25µM*,-10,-2,-28%
